# Measurements: PubChem BioAssay (NCATS)
# The source made the active and inactive calls. Calls come from the whole dose curve.
# Target: Catechol O-methyltransferase (Homo sapiens) (UniProt P21964)
# Assay: Confirmatory Screen for Target Class Profiling of Small Molecule Inhibitors of Methyltransferases (AID 1745852); for activity change, negative = inhibition: % is set by controls: 0 for no effect and ±100 for the full control effect
# Conditions: MTase-Glo luminescence, SAH detection, recombinant enzyme; measured here: COMT max response; stronger effect = lower value
# Potency is the fitted concentration of half-maximal effect.
# Catechol O-methyltransferase (Homo sapiens), sequence (P21964 whole entry, looked up): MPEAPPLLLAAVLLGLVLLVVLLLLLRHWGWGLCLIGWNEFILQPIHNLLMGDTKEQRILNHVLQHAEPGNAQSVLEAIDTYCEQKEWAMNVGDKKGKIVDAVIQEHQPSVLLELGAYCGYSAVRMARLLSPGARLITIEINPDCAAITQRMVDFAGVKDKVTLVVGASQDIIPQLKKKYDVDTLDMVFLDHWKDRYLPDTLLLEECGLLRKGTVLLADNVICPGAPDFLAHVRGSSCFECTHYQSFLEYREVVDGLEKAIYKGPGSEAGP
row,Structure (SMILES),activity
1,C=CC(=O)Nc1ccc2ncnc(Nc3cccc(Br)c3)c2c1,-59.2%
2,O=C(NCCCc1ccccc1)c1cccc(-c2cc(O)c3ncccc3c2)c1,-82.7%
3,CCNC(=O)C#Cc1ccc2c(C(=Nc3ccc(CN(C)C)cc3)c3ccccc3)c(O)[nH]c2c1,-20.9%
4,COc1ccccc1OCCNCC(O)CCOc1cccc2[nH]c3ccccc3c12 (stereo unspecified),-5.33%
5,Cc1nnc(C[C@@H]2C=C(c3ccc(Cl)cc3)c3ccccc3-n3c(C)nnc32)o1,-1.31%
6,COc1ccc(CCc2nc3c(C)c(-c4c(C)noc4C)c(C)cc3n2CCN2CCOCC2)cc1,6.34%
7,C[C@]12CC[C@@H]3c4ccc(O)c(O)c4CC[C@H]3[C@@H]1CCC2=O,-61.7%
8,CC12CCC3C1C(c1c(cc(O)c(C(=O)c4ccccc4)c1O)O2)C3(C)C (stereo unspecified),-35.5%
9,C=C1C(=O)OC2/C=C(/C)C3=CC(=O)C(C)(CC(OC(=O)/C(C)=C/COC(C)=O)C12)O3 (stereo unspecified),-88.1%
10,Cc1c[nH]c2ncnc(N3CCC(CN)(C(=O)Nc4cccc(OC(=O)N(C)C)c4)CC3)c12,-12.7%
11,C=C1C(OC2OC(CO)C(O)C(O)C2O)CC2C(C)(C)C(O)CCC2(C)C1CC/C(C)=C\COC(=O)CC(=O)O (stereo unspecified),-58.5%
12,CC(=O)OC/C(=C/C(=O)O)CC[C@@H]1C(C=O)=CC[C@@H]2C(C)(C)CCC[C@@]12C,-75.1%
13,Cc1sc2c(c1C)C(c1ccc(Cl)cc1)=N[C@H](CC(=O)NCCCCNC(=O)COc1cccc3c1C(=O)N([C@H]1CCC(=O)NC1=O)C3=O)c1nnc(C)n1-2,-0.126%
14,CC(C)(O)C(=O)N1CCN(c2ccc(C(F)(F)F)c(C3=C(c4c[nH]c5ccccc45)C(=O)NC3=O)c2)CC1,-37.9%
15,CCOC(=O)c1cnc2ccc(-c3cncc(NS(=O)(=O)c4ccccc4)c3)cn12,-38.9%
16,Fc1ccc2c(CCNCc3cccc(OCC(F)(F)C(F)F)c3)c[nH]c2c1,-0.052%
17,CC(C)c1cc2c(N3CCN(C4=NCC(C)(C)S4)CC3)ncnc2s1,-1.24%
18,Clc1ccc(Cn2c(Cc3ccccc3)nc3ccccc32)cc1,-6.59%
19,O=C(NCCCNc1nc(Nc2cccc(CN3CCOCC3)c2)ncc1C1CC1)C1CCC1,-3.13%

row,Structure (SMILES),activity
1,Cc1c(OCc2cccc(-c3ccc(C(=O)O)cc3)c2)cc2c(c1C)C(=O)C(C1CCCC1)C2 (stereo unspecified),-4.94%
2,N#Cc1ccc(COC[C@H]2O[C@@H](n3c(NCc4ccc(Cl)c(Cl)c4)nc4c(N)ncnc43)[C@H](O)[C@@H]2O)cc1,-4.68%
3,O=C(c1ccccc1)c1c(O)cc(O)cc1O[C@@H]1O[C@H](CO)[C@@H](O)[C@H](O)[C@H]1O,-80.6%
4,CCOC(=O)N1CCC(CN(Cc2ccc(Cl)cc2)Cc2ccc([N+](=O)[O-])s2)C1 (stereo unspecified),-21.2%
5,C=CC(=O)Nc1cccc(Nc2nc(Nc3ccc(OCCOC)cc3)ncc2F)c1,-40.1%
6,Nc1ncnc2c1c(-c1ccc(Oc3ccccc3)cc1)nn2[C@@H]1CCCNC1,-13.8%
7,CCC(=C(c1ccc(OCCN2CCCC2)cc1)c1ccc(OCCN2CCCC2)cc1)c1ccccc1,-7.7%
8,Cc1[nH]c(/C=C2\C(=O)Nc3ccc(S(=O)(=O)N(C)c4cccc(Cl)c4)cc32)c(C)c1C(=O)N1CCN(C)CC1,-10.8%
9,COc1c2c(c(C)c3c1C(=O)OC3)O[C@@]1(C)C[C@@H](OC(C)=O)[C@]34O[C@](OC)(CC[C@]3(C)[C@H]1C2)OC4(C)C,-8.48%
10,COc1ccc(NC(=O)c2ccc(-c3ccc(C(=N)N)cc3C)cc2)cc1N1CCN(C)CC1,-5.44%
11,COc1ccc(CCN(C)CCCOc2nsc(-c3ccccc3)n2)cc1OC,-5.88%
12,CC1(C)CC[C@]2(C(=O)O[C@@H]3O[C@H](CO)[C@@H](O)[C@H](O)[C@H]3O)CC[C@]3(C)C(=CCC4[C@@]5(C)CC[C@H](O[C@@H]6O[C@H](C(=O)O)[C@H](O)[C@H](O)[C@H]6O)C(C)(C)C5CC[C@]43C)[C@@H]2C1 (stereo partly specified),-55%
13,Cc1cc(NC(=O)c2cccc(NC(=O)/C=C/CN(C)C)c2)ccc1Nc1nccc(-c2cccnc2)n1,-3.09%
14,CC(C)(O)c1ccc2c(c1)ncn2-c1cccc(-c2ccccc2C#N)c1,-35.9%
15,O=S1(=O)CCN(Cc2cc(NCC3CCOCC3)c3[nH]c(-c4ccccc4)cc3c2)CC1,-4.1%
16,CCC(=O)N1CCOc2c(cc(-c3ccc(OC)c(OC)c3)cc2OC[C@H]2CCCN(C)C2)C1,-13.1%
17,CN(C)CC1CCn2c(c(C3=C(c4cn(C)c5ccccc45)C(=O)NC3=O)c3ccccc32)C1 (stereo unspecified),-13.6%
18,COC(=O)CC1OC(C)C2=C(O)c3c(O)cccc3C(=O)C23OC13 (stereo unspecified),-4.94%
19,COc1cc2ncnc(Nc3cccc(I)c3)c2cc1OC,-55.8%

# Target: Guanidinoacetate N-methyltransferase (Homo sapiens) (UniProt Q14353)
# Assay: as above
# Conditions: MTase-Glo luminescence, SAH detection, recombinant enzyme; activity change, negative = inhibition: at 57.3 µM (top of the series) unless noted; series mostly up to 57.3 µM
Structure (SMILES),Potency,"activity change, negative = inhibition"
C=CC(=O)Nc1ccc2ncnc(Nc3cccc(Br)c3)c2c1,19.2 µM (active),
O=C(NCCCc1ccccc1)c1cccc(-c2cc(O)c3ncccc3c2)c1,,-1.73%
CCNC(=O)C#Cc1ccc2c(C(=Nc3ccc(CN(C)C)cc3)c3ccccc3)c(O)[nH]c2c1,,-11.9% [at 29.8 µM]
COc1ccccc1OCCNCC(O)CCOc1cccc2[nH]c3ccccc3c12 (stereo unspecified),,2.56%
Cc1nnc(C[C@@H]2C=C(c3ccc(Cl)cc3)c3ccccc3-n3c(C)nnc32)o1,inactive,
COc1ccc(CCc2nc3c(C)c(-c4c(C)noc4C)c(C)cc3n2CCN2CCOCC2)cc1,,5.22%
C[C@]12CC[C@@H]3c4ccc(O)c(O)c4CC[C@H]3[C@@H]1CCC2=O,,-3.15%
CC12CCC3C1C(c1c(cc(O)c(C(=O)c4ccccc4)c1O)O2)C3(C)C (stereo unspecified),21.1 µM (active),
C=C1C(=O)OC2/C=C(/C)C3=CC(=O)C(C)(CC(OC(=O)/C(C)=C/COC(C)=O)C12)O3 (stereo unspecified),,0.139% [at 29.8 µM]
Cc1c[nH]c2ncnc(N3CCC(CN)(C(=O)Nc4cccc(OC(=O)N(C)C)c4)CC3)c12,,-4.87% [at 114 µM]
C=C1C(OC2OC(CO)C(O)C(O)C2O)CC2C(C)(C)C(O)CCC2(C)C1CC/C(C)=C\COC(=O)CC(=O)O (stereo unspecified),,0% [at 19.1 µM]
CC(=O)OC/C(=C/C(=O)O)CC[C@@H]1C(C=O)=CC[C@@H]2C(C)(C)CCC[C@@]12C,,-3.55%
Cc1sc2c(c1C)C(c1ccc(Cl)cc1)=N[C@H](CC(=O)NCCCCNC(=O)COc1cccc3c1C(=O)N([C@H]1CCC(=O)NC1=O)C3=O)c1nnc(C)n1-2,,0%
CC(C)(O)C(=O)N1CCN(c2ccc(C(F)(F)F)c(C3=C(c4c[nH]c5ccccc45)C(=O)NC3=O)c2)CC1,30.4 µM (active),
CCOC(=O)c1cnc2ccc(-c3cncc(NS(=O)(=O)c4ccccc4)c3)cn12,42.9 µM (active),
Fc1ccc2c(CCNCc3cccc(OCC(F)(F)C(F)F)c3)c[nH]c2c1,,0.441%
CC(C)c1cc2c(N3CCN(C4=NCC(C)(C)S4)CC3)ncnc2s1,,0.38%
Clc1ccc(Cn2c(Cc3ccccc3)nc3ccccc32)cc1,,-6.78%
O=C(NCCCNc1nc(Nc2cccc(CN3CCOCC3)c2)ncc1C1CC1)C1CCC1,,0%

Structure (SMILES),Potency,"activity change, negative = inhibition"
Cc1c(OCc2cccc(-c3ccc(C(=O)O)cc3)c2)cc2c(c1C)C(=O)C(C1CCCC1)C2 (stereo unspecified),,-6.27%
N#Cc1ccc(COC[C@H]2O[C@@H](n3c(NCc4ccc(Cl)c(Cl)c4)nc4c(N)ncnc43)[C@H](O)[C@@H]2O)cc1,23.5 µM (active),
O=C(c1ccccc1)c1c(O)cc(O)cc1O[C@@H]1O[C@H](CO)[C@@H](O)[C@H](O)[C@H]1O,,-2.61%
CCOC(=O)N1CCC(CN(Cc2ccc(Cl)cc2)Cc2ccc([N+](=O)[O-])s2)C1 (stereo unspecified),,1.91%
C=CC(=O)Nc1cccc(Nc2nc(Nc3ccc(OCCOC)cc3)ncc2F)c1,27.1 µM (active),
Nc1ncnc2c1c(-c1ccc(Oc3ccccc3)cc1)nn2[C@@H]1CCCNC1,,-5.27%
CCC(=C(c1ccc(OCCN2CCCC2)cc1)c1ccc(OCCN2CCCC2)cc1)c1ccccc1,,-5.33% [at 12.7 µM]
Cc1[nH]c(/C=C2\C(=O)Nc3ccc(S(=O)(=O)N(C)c4cccc(Cl)c4)cc32)c(C)c1C(=O)N1CCN(C)CC1,,-2.8%
COc1c2c(c(C)c3c1C(=O)OC3)O[C@@]1(C)C[C@@H](OC(C)=O)[C@]34O[C@](OC)(CC[C@]3(C)[C@H]1C2)OC4(C)C,,2.06% [at 29.8 µM]
COc1ccc(NC(=O)c2ccc(-c3ccc(C(=N)N)cc3C)cc2)cc1N1CCN(C)CC1,,2.76%
COc1ccc(CCN(C)CCCOc2nsc(-c3ccccc3)n2)cc1OC,,-0.0909%
CC1(C)CC[C@]2(C(=O)O[C@@H]3O[C@H](CO)[C@@H](O)[C@H](O)[C@H]3O)CC[C@]3(C)C(=CCC4[C@@]5(C)CC[C@H](O[C@@H]6O[C@H](C(=O)O)[C@H](O)[C@H](O)[C@H]6O)C(C)(C)C5CC[C@]43C)[C@@H]2C1 (stereo partly specified),,-1.02% [at 19.1 µM]
Cc1cc(NC(=O)c2cccc(NC(=O)/C=C/CN(C)C)c2)ccc1Nc1nccc(-c2cccnc2)n1,,1.37%
CC(C)(O)c1ccc2c(c1)ncn2-c1cccc(-c2ccccc2C#N)c1,27.1 µM (active),
O=S1(=O)CCN(Cc2cc(NCC3CCOCC3)c3[nH]c(-c4ccccc4)cc3c2)CC1,,-1.81%
CCC(=O)N1CCOc2c(cc(-c3ccc(OC)c(OC)c3)cc2OC[C@H]2CCCN(C)C2)C1,,-8.77%
CN(C)CC1CCn2c(c(C3=C(c4cn(C)c5ccccc45)C(=O)NC3=O)c3ccccc32)C1 (stereo unspecified),,-2.82%
COC(=O)CC1OC(C)C2=C(O)c3c(O)cccc3C(=O)C23OC13 (stereo unspecified),,-3.96%
COc1cc2ncnc(Nc3cccc(I)c3)c2cc1OC,34.1 µM (active),
